The results in this text go back to ChEMBL document CHEMBL1961873, “Compounds: GSK PKIS; Assays: Nanosyn kinase panel” (2012).

SMILES strings stand for the structures.

Assay [1] deals with Serine/threonine-protein kinase pim-2 (Homo sapiens) (UniProt Q9P1W9). As to conditions: at 1 µM.
In assay [2] the target is Serine/threonine-protein kinase pim-3 (Homo sapiens) (UniProt Q86V86). As to conditions: at 0.1 µM.
For assay [3] the target is unchanged. As to conditions: at 1 µM.
The target of assay [4] is T1, MAP kinase-activated protein kinase 5 (Homo sapiens) (UniProt Q8IW41).
T1 sequence (whole entry): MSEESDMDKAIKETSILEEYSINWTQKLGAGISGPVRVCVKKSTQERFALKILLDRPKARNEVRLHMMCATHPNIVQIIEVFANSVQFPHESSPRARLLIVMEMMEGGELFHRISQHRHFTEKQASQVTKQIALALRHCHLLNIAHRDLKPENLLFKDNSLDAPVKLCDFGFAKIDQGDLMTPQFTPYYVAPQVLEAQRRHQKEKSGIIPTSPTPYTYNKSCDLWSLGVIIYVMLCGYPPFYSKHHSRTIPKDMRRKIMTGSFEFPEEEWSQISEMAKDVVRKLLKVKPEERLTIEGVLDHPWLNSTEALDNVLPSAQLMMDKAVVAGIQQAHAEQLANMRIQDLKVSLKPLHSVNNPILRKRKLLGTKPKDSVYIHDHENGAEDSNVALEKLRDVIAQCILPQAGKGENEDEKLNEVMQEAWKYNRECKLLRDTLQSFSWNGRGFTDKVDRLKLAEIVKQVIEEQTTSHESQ
As to conditions: at 0.1 µM.

Assay [5] addresses T1, MAP kinase-activated protein kinase 5 (Homo sapiens). To be noted: at 1 µM.
Assay [6] concerns the target Serine/threonine-protein kinase SIK1 (Homo sapiens) (UniProt P57059). To be noted: at 0.1 µM.
Assay [7] shares this target. To be noted: at 1 µM.
Assay [8] addresses Serine/threonine-protein kinase SIK2 (Homo sapiens) (UniProt Q9H0K1). To be noted: at 0.1 µM.
Assay [9] has the same target. To be noted: at 1 µM.
For assay [10], the target named is T2, Serine/threonine-protein kinase TBK1 (Homo sapiens) (UniProt Q9UHD2).
T2 sequence (whole entry): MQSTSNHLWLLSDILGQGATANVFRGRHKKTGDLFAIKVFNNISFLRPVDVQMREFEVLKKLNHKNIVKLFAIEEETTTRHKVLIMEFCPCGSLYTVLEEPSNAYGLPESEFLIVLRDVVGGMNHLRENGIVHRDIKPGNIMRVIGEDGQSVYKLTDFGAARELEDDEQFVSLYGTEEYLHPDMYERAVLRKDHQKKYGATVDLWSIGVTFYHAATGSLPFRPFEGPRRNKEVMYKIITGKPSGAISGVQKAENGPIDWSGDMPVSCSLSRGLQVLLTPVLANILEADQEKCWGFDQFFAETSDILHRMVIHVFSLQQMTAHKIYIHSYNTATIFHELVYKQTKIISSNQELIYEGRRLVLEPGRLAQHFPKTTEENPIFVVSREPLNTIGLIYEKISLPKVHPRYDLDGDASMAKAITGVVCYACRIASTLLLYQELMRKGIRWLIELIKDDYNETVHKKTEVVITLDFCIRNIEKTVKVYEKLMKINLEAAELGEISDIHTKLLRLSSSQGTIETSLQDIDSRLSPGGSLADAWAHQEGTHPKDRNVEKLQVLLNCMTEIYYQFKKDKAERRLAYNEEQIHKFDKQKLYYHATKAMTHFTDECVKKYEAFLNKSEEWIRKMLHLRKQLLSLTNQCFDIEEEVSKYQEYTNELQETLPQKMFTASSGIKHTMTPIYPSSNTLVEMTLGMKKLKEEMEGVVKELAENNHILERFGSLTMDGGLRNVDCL
To be noted: at 0.1 µM.

Assay [11] concerns the target T2, Serine/threonine-protein kinase TBK1 (Homo sapiens). To be noted: at 1 µM.
Assay [12] has as its target T3, Testis-specific serine/threonine-protein kinase 1 (Homo sapiens) (UniProt Q9BXA7).
T3 sequence (whole entry): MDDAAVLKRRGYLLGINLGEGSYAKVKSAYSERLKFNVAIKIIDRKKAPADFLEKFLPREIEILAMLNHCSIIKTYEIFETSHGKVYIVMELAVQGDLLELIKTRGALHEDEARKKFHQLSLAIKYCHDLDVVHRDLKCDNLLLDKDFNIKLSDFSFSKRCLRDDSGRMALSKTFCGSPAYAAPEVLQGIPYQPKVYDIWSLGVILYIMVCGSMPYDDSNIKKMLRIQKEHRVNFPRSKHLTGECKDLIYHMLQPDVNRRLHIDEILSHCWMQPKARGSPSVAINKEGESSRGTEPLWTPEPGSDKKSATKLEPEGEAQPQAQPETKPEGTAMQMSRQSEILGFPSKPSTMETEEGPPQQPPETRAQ
To be noted: at 0.1 µM.

Assay [13] concerns the target T3, Testis-specific serine/threonine-protein kinase 1 (Homo sapiens). As to conditions: at 1 µM.
For assay [14], the target named is T4, Testis-specific serine/threonine-protein kinase 2 (Homo sapiens) (UniProt Q96PF2).
T4 sequence (whole entry): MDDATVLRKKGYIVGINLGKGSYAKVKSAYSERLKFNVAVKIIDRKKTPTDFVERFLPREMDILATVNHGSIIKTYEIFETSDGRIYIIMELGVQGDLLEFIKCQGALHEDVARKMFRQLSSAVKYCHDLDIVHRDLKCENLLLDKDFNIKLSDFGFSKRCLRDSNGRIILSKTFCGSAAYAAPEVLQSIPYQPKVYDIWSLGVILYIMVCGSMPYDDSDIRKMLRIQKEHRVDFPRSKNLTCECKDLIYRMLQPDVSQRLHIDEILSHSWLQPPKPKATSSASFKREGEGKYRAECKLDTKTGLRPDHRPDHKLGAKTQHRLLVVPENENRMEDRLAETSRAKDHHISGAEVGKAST
As to conditions: at 0.1 µM.

The target of assay [15] is T4, Testis-specific serine/threonine-protein kinase 2 (Homo sapiens). To be noted: at 1 µM.
The target in assay [16] is Casein kinase I isoform alpha (Homo sapiens) (UniProt P48729). As to conditions: at 0.1 µM.
Sequence of Casein kinase I isoform alpha (Homo sapiens) (P48729 2-337 limits assumed): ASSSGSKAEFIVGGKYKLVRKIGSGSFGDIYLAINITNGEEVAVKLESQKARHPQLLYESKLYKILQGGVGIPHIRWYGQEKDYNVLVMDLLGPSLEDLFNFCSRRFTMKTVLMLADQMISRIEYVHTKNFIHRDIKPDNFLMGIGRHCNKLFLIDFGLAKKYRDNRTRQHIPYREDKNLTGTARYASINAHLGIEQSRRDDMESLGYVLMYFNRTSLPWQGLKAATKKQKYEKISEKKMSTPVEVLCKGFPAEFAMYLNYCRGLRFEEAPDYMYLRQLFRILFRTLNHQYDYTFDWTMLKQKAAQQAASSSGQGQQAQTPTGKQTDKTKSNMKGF
For assay [17] the target is unchanged. As to conditions: at 1 µM.
Assay [18] deals with Casein kinase I isoform gamma-1 (Homo sapiens) (UniProt Q9HCP0). To be noted: at 0.1 µM.
Sequence of Casein kinase I isoform gamma-1 (Homo sapiens) (Q9HCP0 whole entry, looked up, canonical isoform): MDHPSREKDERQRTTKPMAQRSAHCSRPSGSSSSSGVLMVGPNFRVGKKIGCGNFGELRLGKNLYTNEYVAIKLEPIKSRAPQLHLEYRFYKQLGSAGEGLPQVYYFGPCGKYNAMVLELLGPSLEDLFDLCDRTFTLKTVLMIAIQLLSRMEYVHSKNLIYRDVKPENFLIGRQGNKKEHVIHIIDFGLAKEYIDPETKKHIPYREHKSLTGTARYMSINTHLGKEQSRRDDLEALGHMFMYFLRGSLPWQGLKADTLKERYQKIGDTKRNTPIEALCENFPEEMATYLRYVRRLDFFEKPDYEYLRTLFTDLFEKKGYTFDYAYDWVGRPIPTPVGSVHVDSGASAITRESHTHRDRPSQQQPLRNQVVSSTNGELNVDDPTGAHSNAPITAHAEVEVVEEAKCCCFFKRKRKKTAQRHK
The target is the same in assay [19]. To be noted: at 1 µM.
In assay [20] the target is Casein kinase I isoform gamma-2 (Homo sapiens) (UniProt P78368). To be noted: at 0.1 µM.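 Also: values are mean inhibition figures reported as part of the GSK PKIS dataset.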
Sequence of Casein kinase I isoform gamma-2 (Homo sapiens) (P78368 whole entry, looked up, canonical isoform): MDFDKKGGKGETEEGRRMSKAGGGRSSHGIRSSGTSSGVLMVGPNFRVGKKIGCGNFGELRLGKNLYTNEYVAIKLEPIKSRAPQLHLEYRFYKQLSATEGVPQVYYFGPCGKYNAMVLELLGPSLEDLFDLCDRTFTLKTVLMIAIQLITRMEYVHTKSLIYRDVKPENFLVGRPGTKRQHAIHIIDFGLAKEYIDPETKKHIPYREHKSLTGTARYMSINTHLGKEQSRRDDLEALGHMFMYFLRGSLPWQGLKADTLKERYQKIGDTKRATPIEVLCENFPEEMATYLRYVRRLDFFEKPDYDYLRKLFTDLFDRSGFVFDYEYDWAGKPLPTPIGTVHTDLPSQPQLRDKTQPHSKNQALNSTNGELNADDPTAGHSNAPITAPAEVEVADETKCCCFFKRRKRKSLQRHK

Sequence of Serine/threonine-protein kinase pim-2 (Homo sapiens) (Q9P1W9 whole entry, looked up): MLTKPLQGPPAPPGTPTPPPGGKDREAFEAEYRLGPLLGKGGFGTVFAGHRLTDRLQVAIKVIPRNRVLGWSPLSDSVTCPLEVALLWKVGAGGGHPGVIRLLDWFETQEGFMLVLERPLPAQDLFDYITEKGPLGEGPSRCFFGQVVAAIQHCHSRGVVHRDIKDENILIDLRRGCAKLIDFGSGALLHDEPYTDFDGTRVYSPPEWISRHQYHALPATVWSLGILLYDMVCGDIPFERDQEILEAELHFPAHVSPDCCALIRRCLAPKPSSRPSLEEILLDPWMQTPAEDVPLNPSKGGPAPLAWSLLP
Sequence of Serine/threonine-protein kinase SIK2 (Homo sapiens) (Q9H0K1 whole entry, looked up): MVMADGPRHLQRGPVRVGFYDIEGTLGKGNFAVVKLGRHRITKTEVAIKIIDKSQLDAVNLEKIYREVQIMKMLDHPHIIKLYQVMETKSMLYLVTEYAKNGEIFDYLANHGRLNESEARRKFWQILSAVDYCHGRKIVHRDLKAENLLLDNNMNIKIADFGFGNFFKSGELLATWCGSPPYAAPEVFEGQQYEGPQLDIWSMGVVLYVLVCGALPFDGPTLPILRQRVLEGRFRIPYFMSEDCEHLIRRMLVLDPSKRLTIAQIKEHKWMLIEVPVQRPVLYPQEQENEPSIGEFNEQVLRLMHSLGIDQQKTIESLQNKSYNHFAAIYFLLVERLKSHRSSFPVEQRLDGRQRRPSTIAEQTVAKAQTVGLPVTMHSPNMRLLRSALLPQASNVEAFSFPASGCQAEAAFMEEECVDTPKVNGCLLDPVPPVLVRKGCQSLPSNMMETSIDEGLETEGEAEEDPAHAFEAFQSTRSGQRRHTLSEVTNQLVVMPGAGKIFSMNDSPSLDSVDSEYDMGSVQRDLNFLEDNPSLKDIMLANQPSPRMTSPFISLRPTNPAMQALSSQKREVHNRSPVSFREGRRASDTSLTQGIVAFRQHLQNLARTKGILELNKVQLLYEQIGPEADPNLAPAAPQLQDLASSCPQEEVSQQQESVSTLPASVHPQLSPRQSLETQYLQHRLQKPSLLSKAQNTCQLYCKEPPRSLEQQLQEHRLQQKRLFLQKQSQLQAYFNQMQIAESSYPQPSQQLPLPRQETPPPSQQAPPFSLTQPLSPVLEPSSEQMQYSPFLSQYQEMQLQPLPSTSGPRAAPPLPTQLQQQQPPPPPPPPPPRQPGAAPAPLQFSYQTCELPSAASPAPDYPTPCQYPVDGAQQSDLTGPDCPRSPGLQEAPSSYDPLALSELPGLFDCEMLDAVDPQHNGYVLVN
Sequence of Serine/threonine-protein kinase SIK1 (Homo sapiens) (P57059 whole entry): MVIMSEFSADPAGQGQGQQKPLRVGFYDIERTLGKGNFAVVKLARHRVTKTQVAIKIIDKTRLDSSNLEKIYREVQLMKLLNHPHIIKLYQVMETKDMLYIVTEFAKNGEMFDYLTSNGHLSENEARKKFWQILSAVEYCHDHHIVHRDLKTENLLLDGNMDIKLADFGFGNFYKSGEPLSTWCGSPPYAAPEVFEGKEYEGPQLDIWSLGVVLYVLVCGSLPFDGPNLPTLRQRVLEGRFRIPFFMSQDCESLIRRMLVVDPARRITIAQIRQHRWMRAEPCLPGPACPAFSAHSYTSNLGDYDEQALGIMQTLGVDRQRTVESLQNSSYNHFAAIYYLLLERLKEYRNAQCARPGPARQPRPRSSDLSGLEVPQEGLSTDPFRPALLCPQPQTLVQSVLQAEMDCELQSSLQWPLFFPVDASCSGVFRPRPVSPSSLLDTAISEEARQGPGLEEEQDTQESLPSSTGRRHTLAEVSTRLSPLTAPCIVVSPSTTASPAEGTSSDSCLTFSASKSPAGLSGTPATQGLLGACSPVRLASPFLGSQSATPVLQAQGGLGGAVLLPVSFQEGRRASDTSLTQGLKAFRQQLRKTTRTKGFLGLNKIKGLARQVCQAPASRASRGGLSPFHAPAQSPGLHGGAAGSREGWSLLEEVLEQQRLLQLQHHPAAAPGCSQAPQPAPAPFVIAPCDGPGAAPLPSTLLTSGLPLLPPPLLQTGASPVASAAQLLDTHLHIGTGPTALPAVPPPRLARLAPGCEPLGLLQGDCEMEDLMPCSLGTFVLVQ

On to `COc1ccc(-c2ccc3c(NC(=O)C4CC4)n[nH]c3n2)cc1`, for which the inhibition in assay [1] was 0.38%; in assay [2], 0.42%; in assay [3], 0.61%; in assay [4] it was 1.05%; in assay [5], 2.54%; in [6], -0.67%. For the same molecule, the inhibition turned out to be 4.73% in assay [7]; 2.86% in [8]; 6.15% in assay [9]; 2.33% in assay [10]; 0.62% in assay [11]; 2.89% in assay [12]. The inhibition was 4.85% in [13]; 0.65% in assay [14]; 4.63% in assay [15]; 6.34% in [16]; 0.42% in assay [17]; 1.84% in assay [18]. Besides, the results for the inhibition in [19] and in assay [20] were 2.17% and 1.99%, respectively.

Regarding `COc1cccc(-n2cnc3c(N/N=C/c4ccncc4)ncnc32)c1`, the inhibition was -3.43% in assay [1]; 3.67% in [2]; 6.5% in assay [3]; 0.59% in [4]; 2.56% in assay [5]; 1.88% in [6]. Also, the inhibition in assay [7] was found to be 12%; in assay [8], 9.07%; in assay [9] it was 34.1%; in assay [10], 0.99%; in assay [11], 2.56%; in assay [12], 0.41%. The inhibition is 5.32% in assay [13]; 0.37% in [14]; 4.98% in assay [15]; 0.17% in [16]; 0.8% in assay [17]; -3.8% in [18]. Further, the inhibition is -4.26% in assay [19] and -3.36% in [20].

Turning to `NC(=O)c1ccc(Oc2nccc(-c3c(-c4ccc(F)cc4)ncn3C3CCNCC3)n2)cc1`, the inhibition in assay [1] is -0.49%; in [2], 0.26%; in assay [3], 1.82%; in assay [4] it was 3.51%; in assay [5], 2.54%; in assay [6], 4.73%. Also, the inhibition in assay [7] was found to be 11.3%; in [8], 7.22%; in [9] it was 3.63%; in assay [10] it was 3.9%; in assay [11], 4.3%; in assay [12], 4.45%. For the same molecule, the inhibition in assay [13] worked out at 5.29%; in assay [14], 2.52%; in [15], 2.46%; in assay [16], 5.63%; in assay [17], 30.3%; in [18] it was 5.2%. In addition, the inhibition in [19] stood at 9.98%; in assay [20], 5.16%.

Turning to `Clc1ccc(CNc2nccc(-c3cnn4ncccc34)n2)cc1`, the inhibition in assay [1] is 2.14%; in assay [2], 1.78%; in assay [3], 6.13%; in assay [4] it was 0.35%; in [5] it was 0.03%; in assay [6] it was 0.93%. For the same molecule, the inhibition in [7] is 1.65%; in [8] it was 4.14%; in [9], 0.45%; in assay [10] it was 0.1%; in assay [11], 2.91%; in [12], 0.5%. In addition, the inhibition in assay [13] is -0.65%; in assay [14], 0.23%; in [15], -1.43%; in assay [16], 2.75%; in assay [17] it was 16.9%; in [18] it was 0.12%. Further, the inhibition in assay [19] came out at 7.72%; in assay [20] it was 1.44%.

On to `O=C(Nc1n[nH]c2nc(-c3ccco3)ccc12)C1CC1`, for which the inhibition in assay [1] is -0.06%; in [2] it was 0.6%; in assay [3], -0.35%; in assay [4], -0.19%; in [5], -1.25%; in assay [6] it was 4.89%. Moreover, the inhibition in assay [7] was determined as 3.71%; in [8], 0.98%; in assay [9] it was 3.32%; in assay [10] it was 1.19%; in assay [11] it was 2.8%; in assay [12] it was 1.99%. In addition, the inhibition in assay [13] is -0.53%; in assay [14], 0.63%; in assay [15] it was -1.49%; in [16], 0.06%; in assay [17], 3.38%; in assay [18], 0.09%. Moreover, the inhibition in assay [19] was 1.22%; in assay [20] it was -0.26%.

On to `NC(=O)Cc1ccccc1Oc1nccc(-c2c(-c3ccc(F)cc3)ncn2C2CCNCC2)n1`, for which the inhibition was 0.59% in assay [1]; -1.38% in assay [2]; 0.63% in assay [3]; 0.43% in [4]; -0.72% in [5]; 3.93% in assay [6]. Also, the inhibition is 4.7% in assay [7]; 3.81% in assay [8]; -3.54% in assay [9]; 5.2% in assay [10]; 4.55% in assay [11]; 2.65% in assay [12]. Further, the inhibition is 1.8% in [13]; 1.16% in [14]; -0.31% in assay [15]; 9.09% in assay [16]; 12.9% in assay [17]; 4.95% in assay [18]. Also, the inhibition in [19] came out at 10.3%; in assay [20], 3.59%.

For `COc1ccc2cc(-c3c(-c4ccncc4)nc(-c4ccc([S+](C)[O-])cc4C)n3C)ccc2c1` (stereo not given), the inhibition is 0.03% in [1]; 0.41% in assay [2]; 0.9% in [3]; -0.74% in assay [4]; -0.31% in assay [5]; -2.25% in assay [6]. The inhibition in assay [7] is 3.56%; in assay [8], -6.12%; in assay [9] it was -0.83%; in assay [10] it was 0.16%; in assay [11], 1.97%; in assay [12], 0.4%. The inhibition is -0.58% in assay [13]; 0.06% in [14]; -0.06% in assay [15]; 0.77% in [16]; 0.53% in assay [17]; -0.99% in assay [18]. The inhibition in [19] was -0.39%; in assay [20], -0.73%.

Broadly, the inhibition is the relative decrease from the control value, in per cent.
